Measured values published in ChEMBL document CHEMBL3988442, “University of Dundee, Small-Polar-MMV Screening Library” (2021).
For some of these results: Potency and affinity values are given separately.

Tests used:
Design in all cases: scale not given: direction of the effect not stated beside the values
[1] = target: Protein translocase subunit SecA (Escherichia coli (strain K12)) (UniProt P10408); assay: Assay to Identify E. coli SecA ATPase Inhibitors; assay type: functional; settings: 30 µM
Sequence of Protein translocase subunit SecA (Escherichia coli (strain K12)) (P10408 whole entry): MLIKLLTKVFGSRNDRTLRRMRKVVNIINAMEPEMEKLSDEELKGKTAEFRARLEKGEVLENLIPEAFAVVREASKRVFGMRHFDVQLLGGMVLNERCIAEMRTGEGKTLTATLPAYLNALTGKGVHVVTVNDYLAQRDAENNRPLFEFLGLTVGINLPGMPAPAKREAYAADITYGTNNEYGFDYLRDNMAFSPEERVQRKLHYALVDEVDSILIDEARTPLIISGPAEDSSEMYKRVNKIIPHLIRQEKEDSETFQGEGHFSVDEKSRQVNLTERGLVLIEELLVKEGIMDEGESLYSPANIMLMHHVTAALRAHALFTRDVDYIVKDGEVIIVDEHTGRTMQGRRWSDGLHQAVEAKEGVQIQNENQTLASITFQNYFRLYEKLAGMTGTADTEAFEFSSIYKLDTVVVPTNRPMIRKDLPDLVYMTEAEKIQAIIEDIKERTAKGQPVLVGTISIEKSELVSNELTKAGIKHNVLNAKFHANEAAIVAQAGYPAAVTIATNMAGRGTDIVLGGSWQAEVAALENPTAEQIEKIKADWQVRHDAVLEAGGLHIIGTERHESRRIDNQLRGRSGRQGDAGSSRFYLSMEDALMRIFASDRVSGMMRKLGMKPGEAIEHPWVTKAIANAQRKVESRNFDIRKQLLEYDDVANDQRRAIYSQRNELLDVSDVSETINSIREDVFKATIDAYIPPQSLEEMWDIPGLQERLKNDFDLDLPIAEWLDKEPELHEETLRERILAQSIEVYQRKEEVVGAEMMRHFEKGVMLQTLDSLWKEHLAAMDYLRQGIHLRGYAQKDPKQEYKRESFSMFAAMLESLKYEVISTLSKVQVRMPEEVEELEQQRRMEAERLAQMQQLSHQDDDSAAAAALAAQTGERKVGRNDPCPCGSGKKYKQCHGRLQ

[2] = target: T1, Ubiquitin-activating enzyme e1, putative (Leishmania donovani (strain BPK282A1)) (UniProt E9BSI1); assay: Leishmania donovani Ubiquitin Activating Enzyme (LdE1); assay type: functional; settings: 30 µM
T1 sequence (whole entry): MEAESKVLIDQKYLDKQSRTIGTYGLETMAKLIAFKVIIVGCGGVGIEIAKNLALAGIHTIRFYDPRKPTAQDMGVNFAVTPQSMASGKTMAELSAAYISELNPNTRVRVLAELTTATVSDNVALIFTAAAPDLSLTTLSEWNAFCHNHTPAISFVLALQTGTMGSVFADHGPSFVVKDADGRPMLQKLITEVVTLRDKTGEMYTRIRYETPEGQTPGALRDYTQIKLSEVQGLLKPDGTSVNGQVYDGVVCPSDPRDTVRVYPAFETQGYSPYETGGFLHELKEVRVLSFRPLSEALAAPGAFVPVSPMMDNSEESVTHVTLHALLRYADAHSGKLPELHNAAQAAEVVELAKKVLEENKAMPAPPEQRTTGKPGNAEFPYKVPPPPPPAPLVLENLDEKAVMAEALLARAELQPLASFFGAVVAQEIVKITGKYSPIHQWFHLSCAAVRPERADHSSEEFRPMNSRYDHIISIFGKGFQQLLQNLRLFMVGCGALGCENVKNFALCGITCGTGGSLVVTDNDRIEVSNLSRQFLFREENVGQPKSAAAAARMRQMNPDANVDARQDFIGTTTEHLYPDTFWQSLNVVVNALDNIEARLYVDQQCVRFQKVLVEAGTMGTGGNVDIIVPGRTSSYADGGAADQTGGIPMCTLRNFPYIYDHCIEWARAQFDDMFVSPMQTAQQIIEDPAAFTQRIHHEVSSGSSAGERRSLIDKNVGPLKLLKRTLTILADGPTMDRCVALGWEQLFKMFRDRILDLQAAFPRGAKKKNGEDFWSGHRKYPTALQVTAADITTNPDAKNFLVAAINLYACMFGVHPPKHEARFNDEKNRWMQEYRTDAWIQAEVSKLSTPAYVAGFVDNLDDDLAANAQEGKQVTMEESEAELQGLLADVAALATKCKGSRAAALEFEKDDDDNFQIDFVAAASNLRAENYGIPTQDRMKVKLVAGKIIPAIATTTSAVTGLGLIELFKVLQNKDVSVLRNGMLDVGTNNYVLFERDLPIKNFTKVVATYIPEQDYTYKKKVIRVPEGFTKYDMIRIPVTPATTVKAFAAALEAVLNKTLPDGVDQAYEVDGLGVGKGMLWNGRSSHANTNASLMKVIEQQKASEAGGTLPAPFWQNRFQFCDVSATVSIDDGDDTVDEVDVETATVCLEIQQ

[3] = target: AMP-activated protein kinase, AMPK (Homo sapiens) (UniProt P54646+O43741+P54619+Q9UGJ0+Q9Y478+Q13131+Q9UGI9); assay: AMP-dependent Kinase enzyme assay. An in vitro enzyme assay that detects ADP turnover that is directly proportional to AMPK activity. This uses naive AMPK that is activated during the assay with MK-8722; assay type: functional; settings: 30 µM
[4] = target: Sialic acid-binding Ig-like lectin 9 (Homo sapiens) (UniProt Q9Y336); assay: Hs-Siglec9 ALPHAscreen SOP 20170721; settings: 10 µM
Sequence of Sialic acid-binding Ig-like lectin 9 (Homo sapiens) (Q9Y336 whole entry): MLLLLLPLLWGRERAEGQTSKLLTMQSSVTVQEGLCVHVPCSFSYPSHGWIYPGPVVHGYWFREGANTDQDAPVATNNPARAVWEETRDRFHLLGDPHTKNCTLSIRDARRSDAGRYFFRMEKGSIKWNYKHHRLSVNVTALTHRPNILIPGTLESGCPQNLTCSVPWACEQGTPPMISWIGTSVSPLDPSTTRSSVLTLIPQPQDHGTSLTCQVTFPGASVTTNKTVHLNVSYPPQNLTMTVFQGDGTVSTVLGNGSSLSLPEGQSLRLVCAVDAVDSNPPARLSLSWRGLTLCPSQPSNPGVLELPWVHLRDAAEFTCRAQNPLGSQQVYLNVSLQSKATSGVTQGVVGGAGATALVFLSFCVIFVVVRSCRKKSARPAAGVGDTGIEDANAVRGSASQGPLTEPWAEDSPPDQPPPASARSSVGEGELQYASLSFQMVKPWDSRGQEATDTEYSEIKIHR

Trypanosoma cruzi = assay: Trypanosoma cruzi phosphomannomutase and mannose-1-phosphate guanylyltransferase assay; assay type: functional; settings: 10 µM
[5] = target: T2, Arginase-2, mitochondrial (Homo sapiens) (UniProt P78540); assay: in vitro enzyme assay to detect the production of urea directly proportional to the activity of Arginase II; assay type: functional; settings: 33.3 µM; further: in the data most compounds retested in dose-response had high values
T2 sequence (whole entry): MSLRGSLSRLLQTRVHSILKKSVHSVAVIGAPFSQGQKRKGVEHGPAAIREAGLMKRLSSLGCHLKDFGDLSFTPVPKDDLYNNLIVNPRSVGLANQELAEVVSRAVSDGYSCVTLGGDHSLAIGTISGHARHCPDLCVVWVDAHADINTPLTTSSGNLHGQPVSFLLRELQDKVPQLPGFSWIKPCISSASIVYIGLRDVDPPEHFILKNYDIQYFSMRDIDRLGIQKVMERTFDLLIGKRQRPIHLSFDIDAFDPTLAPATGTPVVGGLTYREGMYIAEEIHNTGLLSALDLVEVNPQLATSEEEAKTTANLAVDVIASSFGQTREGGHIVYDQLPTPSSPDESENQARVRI

[6] = target: T3, Proteasome subunit beta (Trypanosoma cruzi) (UniProt O96673); assay: Trypanosoma cruzi proteasome chymotrypsin-like activity (TcProtChymo) assay.; further: in the data most compounds retested in dose-response had high values; assay type: functional; settings: 9.37 µM
T3 sequence (whole entry): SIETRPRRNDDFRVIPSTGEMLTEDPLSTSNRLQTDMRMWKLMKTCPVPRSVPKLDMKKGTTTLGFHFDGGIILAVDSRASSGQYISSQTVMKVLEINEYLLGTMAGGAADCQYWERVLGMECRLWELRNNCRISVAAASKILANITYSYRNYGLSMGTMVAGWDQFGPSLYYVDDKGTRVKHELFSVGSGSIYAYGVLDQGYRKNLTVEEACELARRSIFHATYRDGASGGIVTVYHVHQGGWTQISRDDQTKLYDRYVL

Homo sapiens = organism: Homo sapiens; assay: To identify inhibition of the IFN signalling (Jak-Stat) pathway via expression of an eGFP reporter gene under the control of an IFN-stimulated response element (ISRE) containing MxA promoter.; assay type: functional; settings: 30 µM
[7] = target: T4, Tyrosyl-tRNA synthetase, putative (Trypanosoma cruzi (strain CL Brener)) (UniProt Q4DSP6); assay: Trypanosoma cruzi tyrosyl tRNA synthetase (TcYRS) _High Tyrosine SOP; assay type: functional; settings: 30 µM; further: in the data most compounds retested in dose-response had high values
T4 sequence (whole entry): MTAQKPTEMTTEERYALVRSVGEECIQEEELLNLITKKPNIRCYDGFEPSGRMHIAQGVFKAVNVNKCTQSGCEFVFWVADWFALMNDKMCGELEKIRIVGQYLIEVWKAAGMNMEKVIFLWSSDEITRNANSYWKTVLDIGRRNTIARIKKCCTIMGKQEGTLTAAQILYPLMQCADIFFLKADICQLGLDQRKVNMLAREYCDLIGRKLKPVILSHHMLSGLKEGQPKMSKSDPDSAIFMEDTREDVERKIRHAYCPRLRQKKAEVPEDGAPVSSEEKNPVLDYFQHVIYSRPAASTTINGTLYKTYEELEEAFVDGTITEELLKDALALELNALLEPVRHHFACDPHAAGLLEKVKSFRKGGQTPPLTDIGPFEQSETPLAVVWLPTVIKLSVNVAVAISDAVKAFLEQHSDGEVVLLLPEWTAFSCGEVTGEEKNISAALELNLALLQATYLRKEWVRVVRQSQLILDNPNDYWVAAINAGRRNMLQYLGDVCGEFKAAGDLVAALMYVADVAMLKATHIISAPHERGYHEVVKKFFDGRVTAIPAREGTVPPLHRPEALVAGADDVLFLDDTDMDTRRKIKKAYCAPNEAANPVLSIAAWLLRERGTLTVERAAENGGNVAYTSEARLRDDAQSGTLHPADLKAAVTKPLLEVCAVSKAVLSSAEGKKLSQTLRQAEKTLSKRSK

[8] = target: T4, Tyrosyl-tRNA synthetase, putative (Trypanosoma cruzi (strain CL Brener)); assay: Trypanosoma cruzi tyrosyl tRNA synthetase (TcYRS) SOP; assay type: functional; settings: 30 µM
[9] = target: Chromo domain-containing protein 1 (Saccharomyces cerevisiae (strain ATCC 204508 / S288c) (Baker's yeast)) (UniProt P32657); assay: ScCHD-1 Enzyme Inhibition Assay; assay type: functional; settings: 30 µM; further: in the data most compounds retested in dose-response had high values
Sequence of Chromo domain-containing protein 1 (Saccharomyces cerevisiae (strain ATCC 204508 / S288c) (Baker's yeast)) (P32657 whole entry, the tested form may be a part): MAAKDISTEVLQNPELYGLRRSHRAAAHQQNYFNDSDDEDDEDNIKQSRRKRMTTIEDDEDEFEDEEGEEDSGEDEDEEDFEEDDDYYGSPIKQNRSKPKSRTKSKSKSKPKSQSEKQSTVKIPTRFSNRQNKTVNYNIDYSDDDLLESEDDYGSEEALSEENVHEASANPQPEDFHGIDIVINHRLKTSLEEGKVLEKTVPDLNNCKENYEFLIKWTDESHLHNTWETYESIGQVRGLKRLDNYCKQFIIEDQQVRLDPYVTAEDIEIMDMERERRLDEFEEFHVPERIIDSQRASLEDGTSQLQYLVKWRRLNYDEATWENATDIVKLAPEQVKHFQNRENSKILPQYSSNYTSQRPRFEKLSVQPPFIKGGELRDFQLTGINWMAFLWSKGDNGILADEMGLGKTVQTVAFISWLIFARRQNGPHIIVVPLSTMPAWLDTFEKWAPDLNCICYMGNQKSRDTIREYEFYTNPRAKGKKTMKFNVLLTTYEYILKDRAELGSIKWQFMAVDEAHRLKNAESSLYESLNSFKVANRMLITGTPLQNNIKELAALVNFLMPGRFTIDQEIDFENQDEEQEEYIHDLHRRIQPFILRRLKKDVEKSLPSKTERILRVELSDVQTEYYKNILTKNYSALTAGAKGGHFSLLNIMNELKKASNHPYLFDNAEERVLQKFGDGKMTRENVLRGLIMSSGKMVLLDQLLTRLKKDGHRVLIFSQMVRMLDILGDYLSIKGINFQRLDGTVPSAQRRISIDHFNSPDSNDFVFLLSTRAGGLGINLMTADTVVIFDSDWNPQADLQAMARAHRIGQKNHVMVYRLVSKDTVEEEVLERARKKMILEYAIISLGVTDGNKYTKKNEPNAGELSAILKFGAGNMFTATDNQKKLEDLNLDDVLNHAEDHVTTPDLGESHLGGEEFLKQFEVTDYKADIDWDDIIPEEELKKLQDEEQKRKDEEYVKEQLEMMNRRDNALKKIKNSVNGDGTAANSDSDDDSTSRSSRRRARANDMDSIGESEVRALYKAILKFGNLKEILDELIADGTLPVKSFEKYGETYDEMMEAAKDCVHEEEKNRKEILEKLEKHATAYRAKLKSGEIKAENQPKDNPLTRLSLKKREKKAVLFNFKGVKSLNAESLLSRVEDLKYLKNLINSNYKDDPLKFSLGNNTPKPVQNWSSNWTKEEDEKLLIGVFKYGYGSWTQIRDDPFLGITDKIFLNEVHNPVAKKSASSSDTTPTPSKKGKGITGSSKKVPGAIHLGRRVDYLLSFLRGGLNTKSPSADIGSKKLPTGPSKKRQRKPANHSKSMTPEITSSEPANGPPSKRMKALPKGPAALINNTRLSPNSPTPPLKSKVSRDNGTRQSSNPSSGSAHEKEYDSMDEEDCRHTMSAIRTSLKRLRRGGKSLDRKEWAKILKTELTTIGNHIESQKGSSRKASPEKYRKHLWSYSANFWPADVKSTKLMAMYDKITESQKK

Row | SMILES | Percent Effect [1] [%] | Percent Effect [2] [%] | Percent Effect [3] [%] | Percent Effect [4] [%] | Percent Effect (Trypanosoma cruzi) [%] | Percent Effect [5] [%] | Percent Effect [6] [%] | Percent Effect (Homo sapiens) [%] | Percent Effect [7] [%] | Percent Effect [8] [%] | Percent Effect [9] [%]
1 | CN1CCN(Cc2cn3c(n2)CN(C(=O)N2CCOCC2)CC3)CC1 | -6.56 | 5.2 | 1.33 | 22.1 | 3.25 | -5.52 | 0.499 | -12.5 | 4.3 | 11.1 | 0.336
2 | CS(=O)(=O)N1CC[C@H]2C[C@@H](C(=O)N3CCOCC3)O[C@@H]2C1 | -3.64 | -8 | 8.84 | 4.61 | -1.54 | -53.2 | 2.73 | -12.5 | -2.08 | -7.5 | 1.18
3 | COc1ncccc1NC(=O)C1CCN(S(C)(=O)=O)CC1 | -2.31 | 15.6 | -6.01 | 4.87 | 0.749 | -0.356 | 6.42 | 15.1 | 6.8 | 21.9 | -9.19
4 | CN(C)CC1CN(Cc2csc(C3CCCC3)n2)CCO1 (stereo unspecified) | -2.18 | 5.26 | -6.29 | 9.69 | 6.63 | 0.36 | 7.02 | -33 | 8.37 | 16.1 | 4.62
5 | COCCc1noc(CNCC2CCCN2c2cccnn2)n1 (stereo unspecified) | -4.29 | 18.2 | -3.94 | -5.52 | 4.41 | -5.68 | 20.8 | 2.37 | 10.5 | 32.9 | -23.1
6 | CCOCC(O)CN1CCN(C(=O)c2ccccc2Cl)CC1 (stereo unspecified) | -5.28 | 5.26 | 5.55 | 2.24 | 0 | 2.3 | -3.17 | -0.893 | 1.47 | 7.32 | 4.97
7 | Cc1cccc(NC(=O)NCCCn2nc3ccccn3c2=O)c1C | -5.55 | 2.7 | -32 | -5.5 | 0.0943 | 0 | -1.26 | 6.71 | 8.37 | 6.17 | -9.2
8 | COCCN1CCN(Cc2noc(C3CC3)n2)CC1C (stereo unspecified) | 0.0669 | 22.8 | -4.5 | -13.4 | -3.87 | 1.14 | 10.7 | -0.744 | 1.48 | 11.4 | -3.63
9 | Cc1csc(N2CCCN(C(=O)C(C(C)C)n3cncn3)CC2)n1 (stereo unspecified) | -1.03 | 13.5 | 0.997 | -3.98 | -5.29 | 3.51 | 10.9 | 19.3 | 6.93 | 15.8 | -2.71
10 | Cc1cnn(CCNCC(=O)NCC2(c3ccccc3)CCC2)c1 | -3.26 | 10.4 | 0.236 | -13.1 | -5.19 | -3.58 | 12.4 | 11.5 | 12.4 | 14.1 | -19.9
11 | CC(O)CN1CCN(C(=O)c2ccc(Br)o2)CC1 (stereo unspecified) | -4.28 | 15.8 | 17.9 | -7.51 | -3.57 | 3.45 | 8.69 | 22.7 | 4.41 | 9.76 | -12.7
